VACV Venus inh: inhibitors of vaccinia virus (Venus reporter); Vaccinia virus Venus reporter expression, fluorescence; Potency, µM (highest dose often 36.5 µM), inactives show top-dose activity change, negative = inhibition, most hits filed as inhibitors; 330,000 compounds, 0.46% hits; AID 720580; calls by dose curve; tested in A549 cells; further: nearly all actives have a fitted effect of over 30% in size
VACV mCherry inh: inhibitors of vaccinia virus infection (mCherry reporter signal); Vaccinia virus mCherry reporter infection, fluorescence; Potency, µM (top dose mostly 36.5 µM), without a hit: top-dose activity change, negative = inhibition, usual class: inhibitors; 310,000 compounds, 0.63% hits; calls by dose curve; tested in A549 cells; further: nearly all actives have a fitted effect of over 35% in size
LASV entry inh: inhibitors of Lassa virus binding or cell entry; Lassa virus pseudotype entry inhibition, cell reporter; 300,000 compounds, 1.2% hits; Potency, µM (highest dose often 37.9 µM), for inactives: at the top dose activity change, negative = inhibition, most hits filed as inhibitors; AID 540256; calls by dose curve; tested in HEK293 cells; further: nearly all actives have a fitted effect of over 50% in size
Marburg entry inh: inhibitors of Marburg virus binding or cell entry | AID 540276 | 300,000 compounds, 1.8% hits | Marburg virus pseudotyped entry inhibition, cell reporter | Potency, µM (highest dose often 37.8 µM), inactives show top-dose activity change, negative = inhibition, most hits filed as inhibitors; calls by dose curve; tested in HEK293 cells
Starred values were filed as active, the others as inactive; i = inactive; u = inconclusive; x = not tested or not shown; [ ] = remark or other dose. An excerpt weighted towards active compounds, which were near 2.5% of everything screened. On the % scale 0 is the no-effect control and ±100 the full control effect; potency means the concentration at half of the fitted maximal effect.

SMILES	VACV Venus inh	VACV mCherry inh	LASV entry inh	Marburg entry inh
COc1ccc(COC(=O)N/N=C2/C[C@@H](O)[C@@H](O)[C@@H]3[C@@H]4C(=O)N(Cc5ccc6c(c5)OCO6)C(=O)[C@H]4CC[C@@H]23)cc1	x	x	x	4.1%[14.2 µM]
N/C(=N\NC(=O)c1sccc1OCc1ccc(Cl)cc1Cl)c1ccccn1	u	u	u	8.91µM*
NC(CCc1ccccc1)c1csc(NC(=O)NCCc2ccccc2)n1 (stereo not given)	-16.1%	-12.3%	x	x
CC(C)OC(=O)[C@@H](CC(=O)O)NCc1ccccc1	x	x	x	0.2%
O=C(NC1CCCCC1)N1CCC(c2nc(-c3ccc(S(=O)(=O)N4CCCC4)cc3)no2)CC1	-1.4%	-12.4%	10µM*	-2.5%
CC(C)(C)NS(=O)(=O)c1ccc(CCC(=O)Nc2cc(Cl)ccc2Oc2ccccc2)cc1	u	u	u	8.91µM*
COc1ccc(CCC(=O)O)cc1	-11.4%	i	x	x
CCCn1c(CCC(=O)Nc2ccccc2Cc2ccccc2)nc2cc(S(=O)(=O)N3CCOCC3)ccc21	-15.4%	x	u	12.6µM*
OC1(c2cccnc2)CCN(Cc2ccc3c(c2)CN(Cc2cc4ccccc4s2)CCO3)CC1	-21.3%	-24.2%	x	x
O=C(Nc1ccc2oc(-c3ccncc3)nc2c1)c1ccccc1	-5.8%	i	-26.2%	3.5%
CN1CCN(c2ccc(NC(=O)c3ccc(-c4cccc([N+](=O)[O-])c4)o3)cc2)CC1	-14.4%	-18.7%	0.4%	-7.1%[46.1 µM]
NC(Cc1ccc(C(F)(F)F)cc1)c1csc(NC(=O)Nc2ccccc2Cc2ccccc2)n1 (stereo not given)	12.6µM*	11.2µM*	x	x
CCCCCC(=O)N1C[C@@H](O)[C@H](n2cc(-c3ccc(F)cc3)nn2)C[C@H]1c1ccc(C)cc1	x	x	8.6%[46.1 µM]	x
O[C@@H]1C[C@H](c2ccc(Cl)cc2)N(CC2CCCCC2)C[C@H]1n1cc(C2CC2)nn1	-5.3%	-12.4%	x	x
Cc1nc(N)nc(N)c1/C=C/C(C)(C)c1ccc(Cl)cc1	3.55µM*	u	u	u
N/C(CCCN1CCCCC1)=N\O	x	x	x	4.1%
O=C1C=C(N2CCCCC2)C2(CCCCC2)O1	-2.2%	i	x	x
Cc1cccc(C(=O)N2CCc3cc(-c4nc(NC(=O)CN5CCCC5)sc4C)ccc32)c1	-28.5%	u	u	10µM*
COc1ccc(CN2CCOc3ccc(CN4CCCCC4CO)cc3C2)c(OC)c1 (stereo not given)	-2.7%	-5.3%	x	x
CCOc1ccccc1C1c2[nH]c3ccccc3c2C[C@H]2C(=O)N(C3CCN(Cc4ccccc4)CC3)CC(=O)N12 (stereo not given in full)	-26.5%	-12.7%	u	20µM*
COc1cccc2c1C(=O)c1c(O)c3c(c(O)c1C2=O)CC(O)(C(C)=O)CC3OC1CC(O)C(O)C(C)O1 (stereo not given)	i	280.7%	u	1.41µM*
COc1ccc(OCC(=O)Nc2cc(-c3nn(C)c(=O)c4ccccc34)ccc2OC)cc1	x	x	u	4.11µM*
c1ccc2sc(-c3ccc4c(c3)OCO4)nc2c1	x	x	9.2µM*	u
Cc1ccc(S(=O)(=O)Oc2ccccc2/C=N/NC(N)=S)cc1	1.26µM*	u	u	u
O=c1c2ccccc2cnn1-c1nc2ccccc2[nH]1	x	x	0.326µM*	0.291µM*
SMILES	VACV Venus inh	VACV mCherry inh	LASV entry inh	Marburg entry inh
CN(C)c1ccc(N=Nc2ccnc3ccccc23)cc1	-12.2%	i	x	x
CCOc1ccc(Nc2nc3ccccc3n2C)cc1	-27.2%	i	-1.0%	13.2%
COc1ccc(C2C(C#N)=C(N)N(Nc3ccccc3)C3=C2C(=O)CC(C)(C)C3)cc1C (stereo not given)	8.4%	16.6%	-0.1%	u
C1=NCCc2c1[nH]c1ccccc21	-17.1%[7.34 µM]	i[7.34 µM]	5.01µM*	u
O=C1CC(C(=O)N2CCOc3ccc(CN4CCC(Oc5cccnc5)CC4)cc3C2)c2ccccc21 (stereo not given)	2.3%	-9.6%	x	x
COC(=O)c1ccccc1NC(=O)COc1ccccc1C(=O)Nc1ccccc1	-3.7%	-4.7%	x	x
CC(C)NS(=O)(=O)c1ccc(OCC(=O)NCc2ccccc2)cc1	-16.8%	x	10.9%	-20.1%
O=C(Cc1cc(=O)oc2cc(O)ccc12)NN=Cc1ccc(N(CCCl)CCCl)cc1	-16.8%	i	u	4.47µM*
NC(=O)N1CCC2=C1CCCC2	x	x	x	5.4%[46.1 µM]
COc1ccc(CN(C(=O)CSc2nnc(-c3c[nH]c4ccccc34)o2)c2ccc(F)cc2)cc1OC	10µM*	10µM*	7.08µM*	u
COc1cc(/C=N/NS(=O)(=O)c2ccc(C)cc2)ccc1OCc1ccc(C(=O)O)cc1	-14.7%	i	6.31µM*	u
NC(Cc1ccc(Cl)cc1)c1csc(NC(=O)NCC2CCCCC2)n1 (stereo not given)	10µM*	-4.0%	x	x
O=C(NCCc1nc2ccccc2n1CCOc1ccc2ccccc2c1)C1CCCCC1	-12.8%	-25.6%	x	x
Cc1cc(C)c2nc(N(CCCN(C)C)C(=O)C3=COCCO3)sc2c1	u	-12.8%	u	20µM*
NC(=S)N/N=C/c1ccc(-c2ccc(Cl)c(Cl)c2)o1	u	x	-6.6%	-5.6%
Cc1ccc(S(=O)(=O)N(C)C)cc1NC(=O)Nc1ccccc1F	-18.1%	i	7.8%[46.1 µM]	-22.5%[46.1 µM]
CC(=O)c1ccc(N2Cc3ccccc3C2=NC(=O)c2cccs2)cc1	-15.5%	-1.2%	7.94µM*	u
O=C([C@H](c1ccccc1)N1CCOCC1)N1CCOCC1	x	x	x	28.6%[46.1 µM]
O=C(C=C1SCCS1)/C=C/c1ccco1	-9.5%	i	11.2µM*	u
COc1ccc(C2=Nc3ccccc3NC(c3cccs3)=N2)cc1	-12.8%	-8.1%	8.1%[46.1 µM]	20µM*
O=C(NCC(c1cccs1)N1CCOCC1)c1cn(-c2ccccc2)nc1-c1ccc(Cl)cc1 (stereo not given)	u	-12.5%	-24.8%	10µM*
COC(=O)C12OCC34C(CC5C(C)=C(O)C(=O)CC5(C)C3C(O)C1O)OC(=O)C(OC(=O)C=C(C)C)C24 (stereo not given)	u	31.6µM*	u	u
O=C(C1CCCN(S(=O)(=O)c2cccc3nsnc23)C1)N1CCN(c2ccccc2F)CC1 (stereo not given)	-8.9%	-11.0%	-20.4%[46.1 µM]	-6.9%[46.1 µM]
Cc1cc(C)nc(NS(=O)(=O)c2ccc(NC(=S)NC(=O)CC(C)C)cc2)n1	11.2µM*	11.2µM*	-24.2%	u
CCC1CN(CC(=O)NC(c2ccccn2)C(F)(F)F)Cc2cc(OC)ccc2O1 (stereo not given)	3.9%	-12.1%	x	x
CC(C)(C)c1ccc(-c2noc(CCC(N)=O)n2)cc1	x	x	u	1.46µM*
Cc1ccc(-c2csc(Nc3ccccn3)n2)cc1	-9.4%	u	u	2µM*
Cc1ccc([N+](=O)[O-])cc1S(=O)(=O)Nc1cccc(S(=O)(=O)Nc2ccccc2C(=O)O)c1	-7.2%	-3.2%	4.1%	-2.8%
C=CCNC(=O)/C(C#N)=C/c1ccc(OS(=O)(=O)c2ccc(C)cc2)c(OC)c1	-13.9%	-16.4%	12.6µM*	u

Screening results (PubChem)
